From the supplement of paper PMC10849652
About 7,900 targets were measured; listed, in parts, are those with a hit and a random draw of the rest. About 0.6% of all pairs of compound and target were hits. Unmarked numbers belong to inactive results.

Columns and labels:
Assay in all cases: log2 fold change, soluble protein after heating vs DMSO (PISA); higher = thermal stabilisation; K562 cells, 10 uM, 30 min; active = over 0.2 and 3.5 SD of the protein, either way, in both replicates (recomputed)
[1] = compound: CC1=CC=C(C=C1)SC2=C3C=C(SC3=CN=C2)C(=O)N
Procedure, shortened: (§1)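 K562 cells (2×10^6 cells/mL) were treated with 10 μM compound for 30 min, and aliquots were heated for 3 min over 48°C-58°C. Pooled aliquots were extracted in PBS with 0.5% NP-40 at 4°C, and the supernatant after 21,000xg for 90 min was measured by TMTpro 16plex LC-MS/MS with channel sums equalised. Reported thermal stability, relative to control samples and from duplicates, is a log2 fold change.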

[2] = compound: CCCS(=O)(=O)Nc1ccc(F)c(C(=O)c2c[nH]c3ncc(Cl)cc23)c1F
Procedure, shortened: as §1

[3] = compound: CCCc1cc(C)[nH]c(=O)c1CNC(=O)c1cc(-c2ccnc(N3CCN(C)CC3)c2)cc2c1cnn2C(C)C
Procedure, shortened: as §1

barasertib = compound: CCN(CCCOc1ccc2c(Nc3cc(CC(=O)Nc4cccc(F)c4)[nH]n3)ncnc2c1)CCOP(=O)(O)O [barasertib]
Procedure, shortened: as §1

[4] = compound: CC[C@@H]1C(=O)N(C)c2cnc(Nc3ccc(C(=O)NC4CCN(C)CC4)cc3OC)nc2N1C1CCCC1
Procedure, shortened: as §1

volasertib = compound: CC[C@@H]1C(=O)N(C)c2cnc(Nc3ccc(C(=O)N[C@H]4CC[C@H](N5CCN(CC6CC6)CC5)CC4)cc3OC)nc2N1C(C)C [volasertib]
Procedure, shortened: as §1

[5] = compound: CC[C@H](C)N1C=C(C2=C(C=C(C=C21)C3=CN=C(C=C3)N4CCNCC4)C(=O)NCC5=C(C=C(NC5=O)C)C)C
Procedure, shortened: as §1

[6] = compound: CCn1cc(-c2ccnc3[nH]c(-c4cccc(CN(C)C)c4)cc23)c(-c2ccc(NC(=O)N(C)C)cc2)n1
Procedure, shortened: as §1

rosiglitazone = compound: CN(CCOC1=CC=C(C=C1)C[C@H]2C(=O)NC(=O)S2)C3=CC=CC=N3 (racemic) [rosiglitazone]
Procedure, shortened: as §1

[7] = compound: CN1C2=C(C3=C1C(=O)N(N=C3)CC4=CC(=CC=C4)N)SC(=C2)S(=O)C
Procedure, shortened: as §1

[8] = compound: CN1CCC(CNc2ccc3ncc(-c4cccc(OC(F)(F)F)c4)n3n2)CC1
Procedure, shortened: as §1

[9] = compound: CC1=C(C=C(C=C1)NC(=O)C2=CC(=CC=C2)N(C)C)NC(=O)C3=CC=C(C=C3)O
Procedure, shortened: as §1

[10] = compound: CC1=NC(=CC=C1)C2=C(N=C(N2)C(C)(C)C)C3=CC4=NC=CN=C4C=C3
Procedure, shortened: as §1

givinostat = compound: CCN(CC)Cc1ccc2cc(COC(=O)Nc3ccc(C(=O)NO)cc3)ccc2c1 [givinostat]
Procedure, shortened: as §1

[11] = compound: CCn1c(C(=O)N(C2CC2)C2CC2)cc2c3c(ncn3C)c(Nc3cc(C)n(C)n3)nc21
Procedure, shortened: as §1

Nexturastat A = compound: CCCCN(Cc1ccc(C(=O)NO)cc1)C(=O)Nc1ccccc1 [Nexturastat A]
Procedure, shortened: as §1

vemurafenib = compound: CCCS(=O)(=O)Nc1ccc(F)c(C(=O)c2c[nH]c3ncc(-c4ccc(Cl)cc4)cc23)c1F [vemurafenib]
Procedure, shortened: as §1

epoxomicin = compound: CC[C@H](C)[C@@H](C(=O)N[C@@H]([C@@H](C)O)C(=O)N[C@@H](CC(C)C)C(=O)[C@]1(CO1)C)NC(=O)[C@H]([C@@H](C)CC)N(C)C(=O)C [epoxomicin]
Procedure, shortened: as §1

[12] = compound: CN(C)CC(=O)Nc1ccc2[nH]c(=O)c3ccccc3c2c1
Procedure, shortened: as §1

[13] = compound: CC1=C(C=C(C=C1)NC(=O)C2=CC(=CC=C2)C(C)(C)C#N)NC3=CC4=C(C=C3)N=CN(C4=O)C
Procedure, shortened: as §1

Sequence of UniProt P33552 (P33552 whole entry, looked up): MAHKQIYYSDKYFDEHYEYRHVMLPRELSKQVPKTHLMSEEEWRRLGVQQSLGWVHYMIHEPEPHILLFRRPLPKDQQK
Sequence of UniProt O95628 (O95628 whole entry, looked up): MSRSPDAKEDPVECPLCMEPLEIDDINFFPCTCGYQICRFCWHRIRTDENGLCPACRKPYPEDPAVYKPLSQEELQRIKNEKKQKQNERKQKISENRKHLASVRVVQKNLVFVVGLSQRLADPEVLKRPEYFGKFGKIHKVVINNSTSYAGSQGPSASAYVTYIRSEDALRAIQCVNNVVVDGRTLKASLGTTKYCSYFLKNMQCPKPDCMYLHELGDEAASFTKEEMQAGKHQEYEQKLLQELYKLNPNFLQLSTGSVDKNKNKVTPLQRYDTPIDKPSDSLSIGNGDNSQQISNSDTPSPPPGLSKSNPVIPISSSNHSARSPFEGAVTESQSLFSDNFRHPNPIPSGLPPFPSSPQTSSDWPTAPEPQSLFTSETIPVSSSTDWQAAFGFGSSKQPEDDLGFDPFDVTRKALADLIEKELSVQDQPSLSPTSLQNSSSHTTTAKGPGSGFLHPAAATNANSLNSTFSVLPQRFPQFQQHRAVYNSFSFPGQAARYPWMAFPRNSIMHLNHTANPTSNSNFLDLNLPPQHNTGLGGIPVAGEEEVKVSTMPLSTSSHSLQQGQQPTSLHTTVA
Sequence of UniProt A8MTT3 (A8MTT3 whole entry, looked up): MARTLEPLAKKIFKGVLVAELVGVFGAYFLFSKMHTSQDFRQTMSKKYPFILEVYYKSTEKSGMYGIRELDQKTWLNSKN
Sequence of UniProt O75956 (O75956 whole entry, looked up): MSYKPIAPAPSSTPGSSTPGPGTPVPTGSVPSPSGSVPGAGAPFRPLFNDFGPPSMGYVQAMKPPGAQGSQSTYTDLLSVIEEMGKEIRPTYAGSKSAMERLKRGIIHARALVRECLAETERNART
Sequence of UniProt Q9H257 (Q9H257 whole entry, looked up): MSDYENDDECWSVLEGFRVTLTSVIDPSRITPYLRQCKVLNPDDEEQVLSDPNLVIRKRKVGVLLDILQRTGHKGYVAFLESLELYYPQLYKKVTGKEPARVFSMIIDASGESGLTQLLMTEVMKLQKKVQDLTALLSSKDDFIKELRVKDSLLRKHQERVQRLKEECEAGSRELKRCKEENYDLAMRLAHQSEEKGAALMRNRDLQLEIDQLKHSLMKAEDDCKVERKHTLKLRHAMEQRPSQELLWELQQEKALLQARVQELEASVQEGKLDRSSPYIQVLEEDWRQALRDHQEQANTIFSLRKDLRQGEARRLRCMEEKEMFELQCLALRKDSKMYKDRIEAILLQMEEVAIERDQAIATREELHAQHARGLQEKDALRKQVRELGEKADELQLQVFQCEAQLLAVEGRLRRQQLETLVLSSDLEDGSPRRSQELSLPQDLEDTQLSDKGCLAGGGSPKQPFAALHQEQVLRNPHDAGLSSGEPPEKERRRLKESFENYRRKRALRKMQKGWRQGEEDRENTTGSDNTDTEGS
Sequence of UniProt O75503 (O75503 whole entry, looked up): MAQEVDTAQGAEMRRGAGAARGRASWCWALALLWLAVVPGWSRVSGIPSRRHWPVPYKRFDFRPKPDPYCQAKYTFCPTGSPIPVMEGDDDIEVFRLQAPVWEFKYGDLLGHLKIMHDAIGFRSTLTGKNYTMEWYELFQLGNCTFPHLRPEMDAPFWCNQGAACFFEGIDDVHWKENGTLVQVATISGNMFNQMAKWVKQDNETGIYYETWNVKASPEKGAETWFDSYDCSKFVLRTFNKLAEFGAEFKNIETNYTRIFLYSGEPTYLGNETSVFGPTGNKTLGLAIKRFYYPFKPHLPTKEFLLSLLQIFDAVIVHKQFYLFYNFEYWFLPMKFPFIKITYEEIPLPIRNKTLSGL
Sequence of UniProt Q15417 (Q15417 whole entry, looked up): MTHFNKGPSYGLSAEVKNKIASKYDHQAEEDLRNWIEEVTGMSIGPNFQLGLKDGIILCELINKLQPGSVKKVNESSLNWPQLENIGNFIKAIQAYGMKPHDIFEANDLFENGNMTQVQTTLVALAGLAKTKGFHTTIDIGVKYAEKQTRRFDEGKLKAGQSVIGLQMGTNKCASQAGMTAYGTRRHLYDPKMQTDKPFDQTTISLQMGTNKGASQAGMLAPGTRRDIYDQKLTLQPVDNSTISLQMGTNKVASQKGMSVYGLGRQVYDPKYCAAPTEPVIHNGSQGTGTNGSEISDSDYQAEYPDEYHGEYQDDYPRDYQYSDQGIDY
Sequence of UniProt Q14194 (Q14194 whole entry, looked up): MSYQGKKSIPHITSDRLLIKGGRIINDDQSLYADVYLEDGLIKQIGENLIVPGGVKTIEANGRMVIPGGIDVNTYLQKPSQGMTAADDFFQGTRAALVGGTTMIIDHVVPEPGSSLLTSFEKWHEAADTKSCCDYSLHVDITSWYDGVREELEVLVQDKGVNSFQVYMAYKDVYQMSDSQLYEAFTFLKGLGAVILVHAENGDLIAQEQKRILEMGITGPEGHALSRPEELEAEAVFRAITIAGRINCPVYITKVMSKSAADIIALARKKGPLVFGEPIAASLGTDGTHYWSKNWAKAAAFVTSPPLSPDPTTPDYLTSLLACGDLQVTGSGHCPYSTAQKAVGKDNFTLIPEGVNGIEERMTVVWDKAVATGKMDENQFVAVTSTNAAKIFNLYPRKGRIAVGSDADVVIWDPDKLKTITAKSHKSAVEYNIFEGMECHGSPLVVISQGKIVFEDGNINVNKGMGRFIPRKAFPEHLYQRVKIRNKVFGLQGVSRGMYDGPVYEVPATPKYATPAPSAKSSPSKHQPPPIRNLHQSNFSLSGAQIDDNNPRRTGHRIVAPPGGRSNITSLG
Sequence of UniProt P48729 (P48729 whole entry, looked up): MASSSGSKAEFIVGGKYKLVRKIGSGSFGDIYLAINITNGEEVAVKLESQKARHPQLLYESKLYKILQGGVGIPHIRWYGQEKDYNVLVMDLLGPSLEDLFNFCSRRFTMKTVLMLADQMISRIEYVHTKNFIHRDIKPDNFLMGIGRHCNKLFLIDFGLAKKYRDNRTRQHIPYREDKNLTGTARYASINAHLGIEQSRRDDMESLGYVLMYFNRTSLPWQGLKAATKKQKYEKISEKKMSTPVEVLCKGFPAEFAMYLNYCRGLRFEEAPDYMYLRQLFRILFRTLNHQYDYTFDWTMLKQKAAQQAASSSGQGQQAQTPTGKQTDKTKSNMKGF
Sequence of UniProt P51795 (P51795 whole entry, looked up): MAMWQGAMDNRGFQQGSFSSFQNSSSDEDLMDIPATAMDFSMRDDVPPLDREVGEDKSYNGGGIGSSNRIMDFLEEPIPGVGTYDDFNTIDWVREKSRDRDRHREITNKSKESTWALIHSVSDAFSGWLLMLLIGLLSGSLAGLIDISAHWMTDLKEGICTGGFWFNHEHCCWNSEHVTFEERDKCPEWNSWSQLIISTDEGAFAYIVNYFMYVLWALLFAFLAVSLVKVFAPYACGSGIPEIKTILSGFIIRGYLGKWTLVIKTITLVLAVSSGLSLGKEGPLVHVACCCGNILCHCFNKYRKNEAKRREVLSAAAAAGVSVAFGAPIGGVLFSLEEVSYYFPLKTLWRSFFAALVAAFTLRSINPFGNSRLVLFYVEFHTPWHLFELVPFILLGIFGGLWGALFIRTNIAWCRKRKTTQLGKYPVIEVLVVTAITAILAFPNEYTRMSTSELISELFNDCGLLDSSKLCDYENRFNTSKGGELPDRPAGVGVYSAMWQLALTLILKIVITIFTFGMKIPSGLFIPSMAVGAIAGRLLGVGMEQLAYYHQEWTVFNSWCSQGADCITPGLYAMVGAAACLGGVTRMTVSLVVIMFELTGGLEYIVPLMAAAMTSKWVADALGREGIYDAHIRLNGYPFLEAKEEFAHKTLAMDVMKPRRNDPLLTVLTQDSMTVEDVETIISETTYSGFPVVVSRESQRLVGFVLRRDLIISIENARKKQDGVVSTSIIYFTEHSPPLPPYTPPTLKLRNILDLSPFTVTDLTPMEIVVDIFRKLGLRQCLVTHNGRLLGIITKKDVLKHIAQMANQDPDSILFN
Sequence of UniProt Q8N4S0 (Q8N4S0 whole entry, looked up): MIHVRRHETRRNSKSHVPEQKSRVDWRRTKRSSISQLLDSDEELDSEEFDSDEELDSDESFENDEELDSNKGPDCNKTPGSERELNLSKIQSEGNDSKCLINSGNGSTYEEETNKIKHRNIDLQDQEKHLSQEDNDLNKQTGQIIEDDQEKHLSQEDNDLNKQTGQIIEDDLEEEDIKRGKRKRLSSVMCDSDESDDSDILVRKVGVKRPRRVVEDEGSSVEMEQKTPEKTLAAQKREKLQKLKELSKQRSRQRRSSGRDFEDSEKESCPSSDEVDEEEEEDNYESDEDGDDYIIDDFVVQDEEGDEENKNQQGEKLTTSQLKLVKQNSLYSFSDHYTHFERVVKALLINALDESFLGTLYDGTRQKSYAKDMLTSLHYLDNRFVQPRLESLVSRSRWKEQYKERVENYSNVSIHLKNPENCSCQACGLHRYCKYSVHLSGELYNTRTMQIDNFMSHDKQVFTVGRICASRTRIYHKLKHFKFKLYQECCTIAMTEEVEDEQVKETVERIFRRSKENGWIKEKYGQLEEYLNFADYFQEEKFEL
Sequence of UniProt P51911 (P51911 whole entry, looked up): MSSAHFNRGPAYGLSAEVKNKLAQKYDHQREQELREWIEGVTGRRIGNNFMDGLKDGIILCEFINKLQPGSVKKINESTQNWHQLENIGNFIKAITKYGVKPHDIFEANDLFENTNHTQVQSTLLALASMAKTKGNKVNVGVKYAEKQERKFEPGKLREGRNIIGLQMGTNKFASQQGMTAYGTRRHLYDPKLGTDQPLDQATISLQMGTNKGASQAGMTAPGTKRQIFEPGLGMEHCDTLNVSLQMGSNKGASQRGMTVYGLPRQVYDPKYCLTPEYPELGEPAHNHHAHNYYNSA
Sequence of UniProt P51636 (P51636 whole entry, looked up): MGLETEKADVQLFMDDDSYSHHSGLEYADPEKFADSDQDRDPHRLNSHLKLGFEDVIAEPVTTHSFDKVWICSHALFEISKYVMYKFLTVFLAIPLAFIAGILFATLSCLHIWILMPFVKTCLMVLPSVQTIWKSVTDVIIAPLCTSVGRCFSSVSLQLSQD

Row | Target | log2 fold change [1] | log2 fold change [2] | log2 fold change [3] | log2 fold change (barasertib) | log2 fold change [4] | log2 fold change (volasertib) | log2 fold change [5] | log2 fold change [6] | log2 fold change (rosiglitazone) | log2 fold change [7] | log2 fold change [8] | log2 fold change [9] | log2 fold change [10] | log2 fold change (givinostat) | log2 fold change [11] | log2 fold change (Nexturastat A) | log2 fold change (vemurafenib) | log2 fold change (epoxomicin) | log2 fold change [12] | log2 fold change [13]
1 | CKS2 (UniProt P33552) | -0.031 | 0.039 | -0.077 | 0.045 | 0.01 | -0.044 | 0.029 | -0.23 | 0.028 | 0.023 | 0.594 (active) |  |  |  |  |  |  |  |  | 
2 | CSNK1A1 isoform 3 (UniProt P48729) | -0.08 | 0.227 | -0.035 | -0.089 |  | -0.224 |  |  | -0.005 |  |  |  |  |  |  |  |  |  |  | 
3 | CARD9 (UniProt Q9H257) |  |  |  |  |  |  |  |  |  |  |  | -0.15 | 0.052 | -0.106 | -0.103 |  |  |  |  | 
4 | CASK (UniProt O14936) |  |  |  |  |  |  |  |  |  | 0.014 |  |  | -0.091 | -0.06 | -0.086 |  |  |  |  | 
5 | CA1 (UniProt E5RIF9) |  |  |  | -0.004 |  |  |  |  | -0.083 | -0.056 |  |  |  |  |  | -0.413 | -0.383 | 0.132 | -0.037 | 
6 | CPNE5 (UniProt Q9HCH3) |  |  |  |  |  |  |  |  |  |  |  |  |  | -0.005 | 0.132 |  |  |  |  | 
7 | CLCN5 isoform 2 (UniProt P51795) |  |  |  |  | -0.299 |  | 0.151 | 0.172 |  | 0.098 | -0.267 | 0.052 | -0.016 | 0.022 | 0.002 |  | 0.029 |  | 0.046 | 
8 | CNN1 (UniProt P51911) | -0.1 | -0.042 | -0.012 |  | -0.049 | -0.066 | -0.066 | -0.403 |  |  | -0.192 |  |  |  |  | -0.029 | 0.056 | -0.015 | -0.007 | -0.068
9 | CDK2AP2 (UniProt O75956) |  |  | -0.065 | -0.029 | 0.078 |  | -0.04 |  | -0.002 |  |  | -0.14 | 0.021 | -0.154 | 0.074 | 0.022 |  | 0.137 |  | 
10 | CS (UniProt F8VU34) |  |  |  | -0.024 | -0.093 |  |  |  | 0.221 |  |  |  |  |  |  |  |  |  |  | 
11 | CRMP1 isoform 2 (UniProt Q14194) |  |  |  | 0.035 |  |  | 0.2 | -0.198 | 0.047 | -0.25 | 0.038 |  |  | -0.19 | -0.303 |  | -0.026 |  | -0.072 | 0.089
12 | COMMD3-BMI1 (UniProt R4GMX3) | -0.126 | -0.426 (active) |  |  |  | 0.038 | 0.062 | 0.006 |  |  | -0.105 |  |  |  |  | 0.03 |  | 0.026 |  | -0.002
13 | CAV2 (UniProt P51636) | -0.018 | 0.087 | 0.001 | 0.175 |  | -0.098 | -0.032 | -0.036 | -0.076 | 0.01 | 0.074 |  | 0.078 | 0.137 | -0.059 |  |  |  |  | -0.164
14 | CFAP47 (UniProt Q6ZTR5) | -0.159 | -0.106 |  | -0.035 | 0.063 | 0.065 |  |  | 0.108 | 0.23 |  |  |  |  |  | -0.041 | -0.11 | -0.006 | -0.248 | 
15 | CLN3 (UniProt Q13286) | -0.025 | -0.119 | -0.09 | -0.027 | -0.003 | 0.055 | -0.038 |  | -0.002 | 0.074 |  | 0.004 | -0.093 | 0.02 | -0.008 | -0.039 | 0.147 | 0.09 | -0.001 | 
16 | CCDC82 (UniProt Q8N4S0) | -0.007 | 0.055 | -0.035 | 0.073 | -0.062 | -0.349 (active) | -0.018 |  | 0 | -0.069 |  | -0.027 | -0.103 | -0.074 | -0.057 | 0.043 | 0.015 | 0.143 | 0.001 | 
17 | CLN5 (UniProt O75503) | 0.058 | 0.104 | -0.54 | 0.06 |  | -1.25 (active) | -0.001 | -0.183 | -0.025 | 0.139 | -0.834 (active) |  | 0.068 | -0.17 | 0.416 | 0.012 |  | 0.014 |  | 0.031
18 | CCDC187, A0A1W2PQX5 |  |  |  |  |  |  | 0.012 | -0.03 |  |  | -0.029 | -0.105 |  |  |  | 0.003 |  | 0.085 |  | 
19 | CRLS1 (UniProt Q9UJA2) | 0.064 | 0.117 | -0.074 |  | 0.029 | 0.026 | 0.001 | 0.052 |  | -0.006 | 0.09 |  | -0.014 | -0.108 | -0.024 |  | 0.033 |  | -0.024 | 0.337 (active)
20 | CNOT4 isoform 9 (UniProt O95628) | 0.003 | 0.006 | -0.171 | 0.015 | 0.198 | -0.006 | -0.046 | -0.095 | -0.022 | -0.105 | 0.072 | -0.034 | 0.017 | 0.053 | 0.017 |  | -0.059 |  | 0.046 | 
21 | CLPTM1L (UniProt G5E9Z2) |  |  | -0.035 | -0.076 |  |  | -0.055 | 0.116 | 0.189 |  | 0.052 |  |  |  |  | -0.466 | 0.055 | 0.247 | 0.117 | 0.122
22 | CNN3 (UniProt Q15417) | 0.064 | 0.07 | -0.018 | 0.047 | -0.08 | -0.368 (active) | 0.072 | 0.008 | 0.058 | -0.018 | -0.055 |  |  | 0.073 | 0.005 | 0.015 | 0.034 | 0.066 | 0.106 | 0.014
23 | CEBPZOS (UniProt A8MTT3) | 0.027 | 0.132 | -0.069 | 0.059 | 0.002 | -0.035 | -0.038 | 0.013 | 0.101 | -0.103 | -0.015 | -0.015 | -0.016 | -0.029 | 0.057 |  | 0.065 |  | -0.001 | 
24 | CD84 (UniProt Q9UIB8) |  |  |  |  |  |  |  |  |  | -0.077 |  |  |  | 0.006 | 0.111 | 0.096 |  | -0.009 |  | -0.181
